# Reference: PubChem BioAssay AID1345083 (National Center for Advancing Translational Sciences (NCATS), 2018)
# The campaign covered roughly 94,000 compounds. About 6,200 (6.6%) were called active. Inconclusive results (about 31%) are left out. The entries come from a sample that favours actives as a whole. A number with no mark means an inactive call. Calls come from the whole dose curve; as a rule, active = well fitted inhibition curve with a large enough effect; inconclusive = small, poorly fitted or top-dose-only effect; inactive = flat fitted curve, though single readings scatter.
# Assay: Cytotoxic Profiling in HEK 293 Cell Line of Diverse Libraries Using Quantitative High-Throughput Screening; note: nearly all actives have a fitted effect of over 60% in size
# Details: HEK 293 viability, ATP luminescence (CellTiter-Glo), 48-72 h; series mostly up to 115 µM; activity change, negative = cytotoxicity: at the top concentration
# Description: Cell-based phenotypic screening is a commonly used approach to discover biological pathways, novel drug targets, chemical probes and high-quality hit-to-lead molecules. Many hits identified from high-throughput screening campaign are ruled out through a series of follow-up potency, selectivity/specificity, and cytotoxicity assays. Prioritization of molecules with little or no cytotoxicity for a more in-depth downstream evaluation influence the future direction of projects, so cytotoxicity profiling of the screening libraries at early stage is essential for increasing the likelihood of candidate success. In this study, we analyzed results from a cell-based cytotoxicity screening campaign, comprising nearly 10,000 compounds in NCATS annotated libraries, and over 100,000 compounds in a diversity library, evaluated in four normal cell lines (HEK 293, NIH 3T3, CRL-7250 and HaCat) and a cancer cell line (KB 3-1, a HeLa subline) with overall screening outcomes, hit rates, pan-activity and selectivity. For the annotated library, we also examined the primary targets and mechanistic pathways regularly associated with cell death. To our knowledge, this is the first study to use high-throughput screening to profile large libraries for cytotoxicity assessment in both normal and cancer cell lines. In summary, the results generated here constitutes a valuable resource for the scientific community and provides insight on identifying cytotoxic compounds with particular mechanisms of action, and prioritizing compounds with suitable cytotoxicity profile for further evaluation.
# HEK 293 cells were seeded into white 1536-well plates using a Multidrop Combi peristaltic dispenser (ThermoFisher, Waltham, MA) at a density of 250 cells/well in 5 uL of medium respectively. A pintool (Kalypsys) was used to transfer 23 nL of compound solution to the 1536-well assay plates. After 48 or 72 hr incubation at 37 degree Celsius, 5% CO2 and 95% humidity, 2.5 uL of CellTiter-Glo (Promega) was dispensed into each well using a dispenser (Aspect Automation, St. Paul, MN) with solenoid valves (Lee Valves, Westbrook CT). Plates were left at room temperature for 10 min before imaging the ATP-coupled luminescence using a ViewLux microplate imager (PerkinElmer, Waltham, MA).
# % is set by controls: 0 for no effect and ±100 for the full control effect; potency is the fitted concentration of half-maximal effect.
SMILES,outcome,"activity change, negative = cytotoxicity",Potency
Cc1nc(-c2ccc(C(F)(F)F)cc2)cc([C@H]2CN3CC[C@H]2C[C@@H]3CNC(=O)c2ccco2)n1,–,–,20 µM (active)
CN(CCc1ccccn1)C[C@H]1CN2CC[C@H]1C[C@@H]2CNC(=O)c1ccccc1,–,-30% [at 172 µM],–
COCC(=O)NC[C@H]1C[C@@H]2CCN1C[C@@H]2CN1CCN(C)CC1,–,-12.1% [at 172 µM],–
CCCCc1cn(C[C@H]2C[C@@H]3CCN2C[C@@H]3C(=O)NCCNC(C)=O)nn1,–,-2.52% [at 172 µM],–
CC(=O)Nc1ccc(-c2ccc3n(c2=O)C[C@H]2C[C@@H]3CN(C3CCN(C)CC3)C2)cc1,–,-24.1% [at 172 µM],–
O=C([C@H]1CN2CCC1C[C@@H]2Cn1cc(CCO)nn1)N1CCCC1 (some centres undefined),inactive [at 172 µM],–,–
C#CCN1C(=O)[C@@H]2[C@H](c3ccccc31)[C@@H](C(=O)OCC)[C@@H](c1ccccc1)N2C(=O)COC,–,–,44.7 µM (active)
O=C(NC[C@H]1C[C@@H]2CCN1C[C@@H]2CN1CCN(c2ncccn2)CC1)c1ccc(C(F)(F)F)cc1,–,-17.4%,–
COCC1CN(Cc2ccsc2)CC12CCNCC2 (centres undefined),–,-27.7%,–
Cn1nc(-c2ccc(F)cc2)cc1[C@H]1CN2CC[C@H]1C[C@@H]2CNCc1ccccn1,–,–,63.1 µM (active)
O=C([C@H]1CN2CCC1C[C@@H]2Cn1cc(-c2ccccc2)nn1)N1CCOCC1 (some centres undefined),–,0.574% [at 172 µM],–
CCCCOC(=O)N1C[C@H](C(=O)OCC)[C@H]2c3ccccc3N(C)C(=O)[C@]21C,–,-18.1% [at 57.5 µM],–
CC(C)N1C[C@@H]2OCC(=O)N(Cc3cccnc3)[C@@H]2C1,–,-2.45% [at 230 µM],–
Cc1ccc(C(=O)NC[C@H]2C[C@@H]3CCN2C[C@@H]3c2cc(-c3ccco3)nc(C)n2)cc1,–,–,79.4 µM (active)
CC(C)NC(=O)NC[C@H]1C[C@@H]2CCN1C[C@@H]2CN1CCCC1,–,2.65% [at 172 µM],–
O=C(Nc1ccc2n(c1=O)C[C@H]1C[C@@H]2CN(C(=O)c2ccccn2)C1)c1ccc(F)cc1,–,-3.73% [at 172 µM],–
O=S1(=O)NCC2(CCN(Cc3ccc(Cl)s3)C2)Oc2ncccc21 (centres undefined),inactive,–,–
COc1ccc(-c2cc([C@H]3CN4CC[C@H]3C[C@@H]4CNC(=O)c3ccccc3)n(C)n2)cc1OC,–,-10.2%,–
Cc1nc(-c2ccccc2)cc([C@H]2CN3CC[C@H]2C[C@@H]3CNC2CCOCC2)n1,–,–,31.6 µM (active)
CCCSc1ncc(CN2CC[C@H]3CNC[C@H]32)cn1,–,-10.3%,–
COc1ccccc1-c1cc([C@H]2CN3CC[C@H]2C[C@@H]3CNC(=O)c2ccco2)n(C)n1,–,4.65% [at 172 µM],–
CN1C[C@H]2CN(Cc3cnn(C)c3)CCN2C1=O,–,-15.1% [at 230 µM],–
CC[C@H]1CN2CC[C@H]1C[C@@H]2CNCc1cccc(C#N)c1,–,-0.0855% [at 230 µM],–
CC1=NOC2(CCN(Cc3c[nH]c4ccccc34)CC2)C1,–,4.67% [at 172 µM],–
C=CCN(C)C[C@H]1CN2CC[C@H]1C[C@@H]2CNC(=O)Nc1cccc(SC)c1,–,–,63.1 µM (active)
O=C(Nc1ccc(Cl)cc1)N1C[C@@H]2C[C@H](C1)c1c(-c3ccccc3F)ccc(=O)n1C2,–,-4.3%,–
Nc1cccc(-c2cn(C[C@H]3CC4CCN3C[C@@H]4C(=O)NCc3ccc(F)cc3)nn2)c1 (some centres undefined),–,-7.43% [at 172 µM],–

SMILES,outcome,"activity change, negative = cytotoxicity",Potency
COc1ccccc1-c1cc([C@H]2CN3CC[C@H]2C[C@@H]3CNC(C)=O)n(C)n1,–,-4.81% [at 172 µM],–
Cn1cccc1CN1CCC2(COc3ccncc3[S+](=O)([O-])N2)C1 (centres undefined),–,-7.93%,–
CC[C@H]1CN2CC[C@H]1C[C@@H]2CNC(=O)c1ccc(N(C)C)cc1,–,4.54% [at 172 µM],–
O=C(Nc1ccccc1)[C@H]1CN2CCC1C[C@@H]2Cn1cc(CO)nn1 (some centres undefined),–,-2.81% [at 172 µM],–
Cn1nc(-c2cccs2)cc1[C@H]1CN2CC[C@H]1C[C@@H]2CNC(=O)Nc1ccccc1,–,–,112 µM (active)
C=C[C@H]1CN2CC[C@H]1C[C@@H]2CNC(=O)c1ccc(C(F)(F)F)cc1,–,-7.78% [at 172 µM],–
C[S+](=O)([O-])N1CCC2(CC1)CC(c1cccnc1)=NO2,–,0.463%,–
COc1ccc(CC(=O)N2C[C@@H]3CC[C@H](C2)N(CC2CCC2)C3)c(OC)c1,–,-22.9%,–
CC(=O)NCCNC(=O)[C@H]1CN2CCC1C[C@@H]2Cn1cc(-c2ccc(C(C)(C)C)cc2)nn1 (some centres undefined),–,-3.54%,–
Cc1nc(-c2ccccc2)cc([C@H]2CN3CC[C@H]2C[C@@H]3CNC2CCN(C)CC2)n1,–,–,28.2 µM (active)
CCNC(=O)N1CC2CN(C(C)C)CC(C1)O2,–,-6.72%,–
Cn1cc(CN2CCN3C(=O)N(c4ccccn4)C[C@H]3C2)cn1,inactive [at 172 µM],–,–
COc1ccccc1-c1ccc(N2CC3CC(C2)c2cccc(=O)n2C3)nn1 (centres undefined),–,1.75%,–
O=C(COc1ccccc1)N1C[C@@H]2C[C@H](C1)c1c(-c3ccccc3F)ccc(=O)n1C2,–,-23.1% [at 172 µM],–
CN(C)[C@@H]1CN(C(=O)Cc2ccc(F)cc2)C[C@H]1CO,inactive,–,–
Cc1ccc([C@@H]2CN(Cc3ncc[nH]3)[C@@H]3C4CCN(CC4)[C@@H]32)cc1,–,3.55%,–
Cn1nc(-c2cccs2)cc1[C@H]1CN2CC[C@H]1C[C@@H]2CNC(=O)CCCC(=O)O,inactive [at 172 µM],–,–
COc1ccc(-c2cc([C@H]3CN4CC[C@H]3C[C@@H]4CNC(=O)C3CC3)n(C)n2)cc1OC,–,-9.12% [at 172 µM],–
CN(C)C(=O)[C@H]1CN2CCC1C[C@@H]2Cn1cc(-c2ccc(-c3ccccc3)cc2)nn1 (some centres undefined),–,-17.4% [at 172 µM],–
COc1ccc(C(=O)NC[C@H]2C[C@@H]3CCN2C[C@@H]3c2cc(-c3ccccc3)nn2C)cc1,–,–,89.1 µM (active)
CNC1CCOCC1,inactive [at 287 µM],–,–
Cc1ccccc1-c1ccc2n(c1=O)C[C@H]1C[C@@H]2CN(C(=O)CSCC(=O)O)C1,–,-1.03% [at 172 µM],–
COc1cccc(C(=O)N2CCC3(CC2)NCc2ccccc2-n2ccnc23)c1,–,-24.7%,–
COc1ccccc1-c1cc([C@H]2CN3CC[C@H]2C[C@@H]3CNC(=O)c2ccco2)nc(C)n1,–,-23.8% [at 172 µM],–
O=C(NC[C@H]1C[C@@H]2CCN1C[C@@H]2CN1CCC(Cc2ccccc2)CC1)c1ccco1,–,-25.4% [at 172 µM],–
CN(Cc1ccccc1)C[C@H]1CN2CC[C@H]1C[C@@H]2CNC(=O)Nc1cccc(C#N)c1,–,–,89.1 µM (active)
FC(F)(F)CN1C2CCC1CN(c1cccc(Cl)n1)C2,inactive,–,–
